IL-1B inflam inh = blocks inflammasome-driven IL-1 beta release. THP-1 LPS/ATP IL-1B secretion, AlphaLISA, 16 h; active compounds read low. activity change, % at 57.5 µM. 4.7% of 360,000 active; in the data active means activity change below about -50%; inconclusive means mostly about -30% to -49%; further: on the % scale 0 is the no-effect control and ±100 the full control effect
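THP-1 cells pretreated 1 hr with compounds (up to 57.5 uM final), then stimulated with LPS (250 ng/mL final) plus ATP (1.25 mM final); secreted IL-1B measured by AlphaLISA after 16 hr, decreased signal indicating inhibition.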
TGFb inhibitor = inhibitors of TGF-b signaling | Potency, µM (highest dose often 46.1 µM), for the others: top-dose activity, negative = inhibition, actives largely listed as inhibitors | HepG2 CAGA-GFP TGF-b/SMAD3 reporter, GFP fluorescence, 18 h; TGF-beta stimulated, 500 pg/mL final | AID 588855 | 1.2% of 410,000 active; further: potency means the concentration at half of the fitted maximal effect; on the % scale 0 is the no-effect control and ±100 the full control effect; nearly all actives have a fitted effect of over 65% in size
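First, reporter cells (HEPG2 CAGA-GFP) rested 2 h at 37 degrees C. Next, compounds were pinned in and TGF-beta added to 500 pg/mL final. After 18 h, GFP was imaged per cell and summed per well.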
S-ASM inh = human S-ASM enzyme inhibition; P17405; placental ASM, HMU-PC fluorogenic substrate, 60 min; Potency, µM (series often up to 57.5 µM), for the others: top-dose activity change, negative = inhibition, actives largely listed as inhibitors; 0.006% of 340,000 active; AID 504937; further: potency means the concentration at half of the fitted maximal effect
Target sequence (P17405 47-631 limits assumed): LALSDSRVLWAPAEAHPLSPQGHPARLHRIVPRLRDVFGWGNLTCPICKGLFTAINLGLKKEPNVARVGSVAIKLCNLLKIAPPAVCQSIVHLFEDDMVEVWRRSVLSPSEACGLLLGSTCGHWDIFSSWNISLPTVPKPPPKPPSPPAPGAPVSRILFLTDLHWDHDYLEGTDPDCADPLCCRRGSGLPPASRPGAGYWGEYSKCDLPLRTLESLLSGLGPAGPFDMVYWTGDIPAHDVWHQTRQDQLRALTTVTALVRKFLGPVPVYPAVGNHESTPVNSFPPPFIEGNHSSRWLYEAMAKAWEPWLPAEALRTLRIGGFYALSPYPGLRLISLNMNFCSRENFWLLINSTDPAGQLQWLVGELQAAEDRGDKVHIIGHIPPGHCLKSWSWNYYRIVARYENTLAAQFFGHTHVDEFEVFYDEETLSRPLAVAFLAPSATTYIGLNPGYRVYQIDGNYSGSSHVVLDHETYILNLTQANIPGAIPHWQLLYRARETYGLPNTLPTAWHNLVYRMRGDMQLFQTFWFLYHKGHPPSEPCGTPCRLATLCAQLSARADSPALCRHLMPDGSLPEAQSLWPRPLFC
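Fluorescence read-out (Ex 386 nm, Em 447 nm) after stopping the reaction at pH 10. Enzyme: ASM from human placenta; substrate HMU-PC0, 9 uM final; 60 min, 37 °C. Compound preincubation 10 min, ambient temperature.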
TDP1 cell CPT = growth inhibition of DT40 Tdp1-/-;hTDP1 cells with camptothecin (screen for TDP1 inhibitors); Potency, µM (series often up to 46.2 µM), for the others: at the top dose activity change, negative = growth inhibition, hits mostly inhibitors; 12% of 420,000 active; chicken DT40 Tdp1-/-;hTDP1 cells + 20 nM CPT, ATP luminescence, 48 h; further: potency means the concentration at half of the fitted maximal effect; on the % scale 0 is the no-effect control and ±100 the full control effect; nearly all actives have a fitted effect of over 55% in size
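Cell growth measured by CellTiter-Glo luminescence after a minimum 48 h, 37 C compound exposure with 20 nM CPT in Tdp1-knockout DT40 cells stably expressing hTDP1, seeded 400/well; qHTS titration format.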
DT40 TDP1 no CPT = qHTS for Inhibitors of human tyrosyl-DNA phosphodiesterase 1 (TDP1): qHTS in cells in absence of CPT | DT40 Tdp1-/- hTDP1 cells, no CPT, ATP luminescence, 48 h | Potency, µM (highest dose often 46.2 µM), inactives show at the top dose activity change, negative = growth inhibition, actives largely listed as inhibitors | 15% of 420,000 active; further: potency means the concentration at half of the fitted maximal effect; on the % scale 0 is the no-effect control and ±100 the full control effect; nearly all actives have a fitted effect of over 55% in size
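A cellular qHTS used chicken DT40 cells lacking endogenous Tdp1 but carrying stably transfected human TDP1. Compounds were applied without camptothecin, and cell growth kinetics were judged by ATP-dependent luminescence after ≥48 hr.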
HepG2 viability = counter-screen for TGF-b inhibitors: cytotoxicity in HepG2 cells | 0.76% of 410,000 active | Potency, µM (titrated, usually from 46.1 µM), for the others: at the top dose activity change, negative = cytotoxicity, hits mostly cytotoxic | HepG2 CAGA-GFP viability, ATP luminescence, 18 h | AID 588856; further: potency means the concentration at half of the fitted maximal effect
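CellTiter-Glo luminescence gave cytotoxicity after 18 hours at 37 degrees C. The cells were HepG2 CAGA-GFP in 1% FBS DMEM, stimulated with 500 pg/mL TGF-beta after compound addition. %Activity was normalised to no-cell wells (complete cell-killing) and DMSO (no toxicity), and curves were fitted and classified.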
Numbers without * were called inactive. Only some compounds are listed: those with a hit (about 19% of all), similar ones and a draw of the others. Unless noted, the call rests on the fitted dose curve; in most records, active means well fitted curve in the direction sought with a large enough effect; inconclusive means small, poorly fitted or top-dose-only effect, or another doubt; inactive means no such curve, though single readings can be large; an effect the other way counts as inactive or inconclusive.

What do the screens show for `COc1ccc(CCN(C(=O)C(F)(F)F)C(C(=O)NC2CCCCC2)c2cccs2)cc1` (centres undefined)?
IL-1B inflam inh: -7.8; TGFb inhibitor: -9.8%; S-ASM inh: -3.7%; TDP1 cell CPT: 7.31µM*; DT40 TDP1 no CPT: 4.61µM*; HepG2 viability: -3.1%

What do the screens show for `Cn1c(SCC(=O)Nc2cccc(F)c2)nc2c(c1=O)SCC2`?
IL-1B inflam inh: 8.1; TGFb inhibitor: -1.0%; S-ASM inh: -0.9%; TDP1 cell CPT: 14.6µM*; DT40 TDP1 no CPT: 18.4µM*; HepG2 viability: -1.4%

How did CCn1c2ccccc2c2cc(/C=N/n3cnnc3)ccc21 do in these assays?
IL-1B inflam inh: -58.5*; TGFb inhibitor: inconclusive; S-ASM inh: 255.2%; TDP1 cell CPT: 18.4µM*; DT40 TDP1 no CPT: -29.7%; HepG2 viability: -69.7%

What do the screens show for `CCCNC(=O)c1cc2c(c(-c3cccc(-c4ccccc4F)c3)n1)[C@@H](CCO)N(C(=O)CC1CC1)C2`?
IL-1B inflam inh: -16.1; TDP1 cell CPT: 25.9µM*; DT40 TDP1 no CPT: inconclusive

How did O=C(COC(=O)CSc1ccc([N+](=O)[O-])cc1)NCCc1ccccc1 do in these assays?
IL-1B inflam inh: -3.3; TGFb inhibitor: 0.0%; S-ASM inh: -1.7%; TDP1 cell CPT: -3.4%; DT40 TDP1 no CPT: 7.6%; HepG2 viability: -4.6%

Results for COc1cc(C(=S)N2CCOCC2)cc(OC)c1O ?
IL-1B inflam inh: 41.8; TGFb inhibitor: -13.3%; S-ASM inh: -0.7%; TDP1 cell CPT: -15.4%; DT40 TDP1 no CPT: -16.8%; HepG2 viability: -3.1%

How did CSCCC(NC(=O)c1ccc([N+](=O)[O-])cc1Cl)C(=O)OCC(=O)NCC(F)(F)F (centres undefined) do in these assays?
IL-1B inflam inh: -1.4; TGFb inhibitor: -2.6%; S-ASM inh: 4.6%; TDP1 cell CPT: 13.0%; DT40 TDP1 no CPT: 13.5%; HepG2 viability: 22.4%

How did COc1ccc(-n2c(=O)c3sc4ccccc4c3n(Cc3ccccc3)c2=O)cc1 do in these assays?
TGFb inhibitor: -8.0%; TDP1 cell CPT: inconclusive; DT40 TDP1 no CPT: -25.9%; HepG2 viability: -3.0%

What do the screens show for `CC1CCC2(CC1)NC(=O)N(CC(=O)Nc1cccc(S(=O)(=O)N(C)c3ccccc3)c1)C2=O` (centres undefined)?
IL-1B inflam inh: inconclusive; TGFb inhibitor: 1.4%; TDP1 cell CPT: 18.4µM*; DT40 TDP1 no CPT: 29.1µM*; HepG2 viability: -15.7%

Results for Cc1ccc(Cn2c(CO)cnc2SCC(=O)Nc2cccc(F)c2)cc1 ?
TGFb inhibitor: -5.0%; TDP1 cell CPT: -15.7%; DT40 TDP1 no CPT: -4.7%; HepG2 viability: -33.7%

Results for Cc1ccc(S(=O)(=O)C(CNC(=O)C(=O)NCCc2ccc(Cl)cc2)c2cccs2)cc1 (centres undefined) ?
TGFb inhibitor: -26.4%; TDP1 cell CPT: inconclusive; DT40 TDP1 no CPT: inconclusive; HepG2 viability: -17.0%

How did Nc1c(-c2nc(-c3ccc(Cl)cc3)cs2)c2ccccn2c1C(=O)c1ccc2c(c1)OCO2 do in these assays?
TGFb inhibitor: 12.7%; TDP1 cell CPT: -16.3%; DT40 TDP1 no CPT: -20.2%; HepG2 viability: -6.5%

Results for Cc1ccnc(NC(=O)CCNC(=O)c2ccc(Cl)cc2)c1 ?
IL-1B inflam inh: 14.9; TGFb inhibitor: -4.5%; S-ASM inh: 2.5%; TDP1 cell CPT: 1.3%; DT40 TDP1 no CPT: 28.8%; HepG2 viability: -3.8%

Results for CCOc1ccc(NC(=O)c2cnn(-c3ccc(C)c(C)c3)c2C2CCN(C(=O)OC(C)(C)C)CC2)cc1 ?
TGFb inhibitor: -1.6%; TDP1 cell CPT: 16.4µM*; DT40 TDP1 no CPT: 16.4µM*; HepG2 viability: -0.2%

Screening results from PubChem BioAssay.
